# From ChEMBL document CHEMBL1961873, “Compounds: GSK PKIS; Assays: Nanosyn kinase panel” (2012)
# Where “and” joins values, the source holds several entries; their conditions need not be identical. Identical values can stand only once.
# Tests used:
# [1] = biological target: Serine/threonine-protein kinase 26 (Homo sapiens) (UniProt Q9P289); details: at 1 µM;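 note: mean inhibition of MST4 kinase activity, reported from the GSK PKIS inhibitor-set screening panel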
# [2] = biological target: Serine/threonine-protein kinase PAK 1 (Homo sapiens) (UniProt Q13153); details: at 0.1 µM
# [3] = biological target: Serine/threonine-protein kinase PAK 1 (Homo sapiens) (UniProt Q13153); details: at 1 µM
# [4] = biological target: Serine/threonine-protein kinase PAK 2 (Homo sapiens) (UniProt Q13177); details: at 0.1 µM
# [5] = biological target: Serine/threonine-protein kinase PAK 2 (Homo sapiens) (UniProt Q13177); details: at 1 µM
# [6] = biological target: Serine/threonine-protein kinase PAK 3 (Homo sapiens) (UniProt O75914); details: at 0.1 µM
# [7] = biological target: Serine/threonine-protein kinase PAK 3 (Homo sapiens) (UniProt O75914); details: at 1 µM
# [8] = biological target: Serine/threonine-protein kinase PAK 5 (Homo sapiens) (UniProt Q9P286); details: at 0.1 µM
# [9] = biological target: Serine/threonine-protein kinase PAK 5 (Homo sapiens) (UniProt Q9P286); details: at 1 µM
# [10] = biological target: Serine/threonine-protein kinase PAK 6 (Homo sapiens) (UniProt Q9NQU5); details: at 0.1 µM
# [11] = biological target: Serine/threonine-protein kinase PAK 6 (Homo sapiens) (UniProt Q9NQU5); details: at 1 µM
# [12] = system: Tyrosine-protein kinase ABL1 (Homo sapiens), P00519 [E255K]; details: at 0.1 µM
# [13] = system: Tyrosine-protein kinase ABL1 (Homo sapiens), P00519 [E255K]; details: at 1 µM
# [14] = system: Tyrosine-protein kinase ABL1 (Homo sapiens), P00519 [H396P]; details: at 0.1 µM
# [15] = system: Tyrosine-protein kinase ABL1 (Homo sapiens), P00519 [H396P]; details: at 1 µM
# [16] = system: Tyrosine-protein kinase ABL1 (Homo sapiens), P00519 [M351T]; details: at 0.1 µM
# [17] = system: Tyrosine-protein kinase ABL1 (Homo sapiens), P00519 [M351T]; details: at 1 µM
# [18] = system: Tyrosine-protein kinase ABL1 (Homo sapiens), P00519 [Q252H]; details: at 0.1 µM
# [19] = system: Tyrosine-protein kinase ABL1 (Homo sapiens), P00519 [Q252H]; details: at 1 µM
# [20] = system: Tyrosine-protein kinase ABL1 (Homo sapiens), P00519 [T315I]; details: at 0.1 µM
# Serine/threonine-protein kinase 26 (Homo sapiens), sequence (Q9P289 2-416 limits assumed): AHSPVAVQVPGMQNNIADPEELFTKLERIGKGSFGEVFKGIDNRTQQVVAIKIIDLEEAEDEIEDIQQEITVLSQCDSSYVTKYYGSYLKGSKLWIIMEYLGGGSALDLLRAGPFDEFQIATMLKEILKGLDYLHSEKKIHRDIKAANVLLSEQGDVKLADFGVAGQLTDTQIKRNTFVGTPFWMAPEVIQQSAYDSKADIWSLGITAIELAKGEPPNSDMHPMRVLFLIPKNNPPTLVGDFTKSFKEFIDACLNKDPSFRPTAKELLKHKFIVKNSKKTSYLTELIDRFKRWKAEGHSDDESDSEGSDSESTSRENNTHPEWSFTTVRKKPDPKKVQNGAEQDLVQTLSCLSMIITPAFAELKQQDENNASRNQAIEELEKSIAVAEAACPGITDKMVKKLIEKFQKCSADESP
# Serine/threonine-protein kinase PAK 5 (Homo sapiens), sequence (Q9P286 whole entry, looked up): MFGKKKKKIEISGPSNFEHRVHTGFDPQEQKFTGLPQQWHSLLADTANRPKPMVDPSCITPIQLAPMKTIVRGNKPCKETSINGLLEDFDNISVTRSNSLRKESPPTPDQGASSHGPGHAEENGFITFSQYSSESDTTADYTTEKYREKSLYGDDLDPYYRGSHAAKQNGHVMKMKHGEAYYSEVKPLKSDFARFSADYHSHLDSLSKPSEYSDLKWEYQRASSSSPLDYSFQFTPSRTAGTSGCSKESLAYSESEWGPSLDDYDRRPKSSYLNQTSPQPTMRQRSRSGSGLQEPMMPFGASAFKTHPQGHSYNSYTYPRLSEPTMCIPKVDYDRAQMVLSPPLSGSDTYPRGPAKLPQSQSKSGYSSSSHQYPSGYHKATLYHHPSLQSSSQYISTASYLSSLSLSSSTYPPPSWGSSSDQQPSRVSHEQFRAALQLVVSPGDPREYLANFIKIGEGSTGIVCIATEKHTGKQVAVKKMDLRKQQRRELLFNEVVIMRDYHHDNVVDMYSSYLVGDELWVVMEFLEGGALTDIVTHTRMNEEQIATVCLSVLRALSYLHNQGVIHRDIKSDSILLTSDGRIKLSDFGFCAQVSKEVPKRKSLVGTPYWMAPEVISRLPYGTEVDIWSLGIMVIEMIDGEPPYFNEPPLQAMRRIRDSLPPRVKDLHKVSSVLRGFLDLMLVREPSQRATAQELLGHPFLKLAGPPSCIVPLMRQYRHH
# Serine/threonine-protein kinase PAK 2 (Homo sapiens), sequence (Q13177 whole entry): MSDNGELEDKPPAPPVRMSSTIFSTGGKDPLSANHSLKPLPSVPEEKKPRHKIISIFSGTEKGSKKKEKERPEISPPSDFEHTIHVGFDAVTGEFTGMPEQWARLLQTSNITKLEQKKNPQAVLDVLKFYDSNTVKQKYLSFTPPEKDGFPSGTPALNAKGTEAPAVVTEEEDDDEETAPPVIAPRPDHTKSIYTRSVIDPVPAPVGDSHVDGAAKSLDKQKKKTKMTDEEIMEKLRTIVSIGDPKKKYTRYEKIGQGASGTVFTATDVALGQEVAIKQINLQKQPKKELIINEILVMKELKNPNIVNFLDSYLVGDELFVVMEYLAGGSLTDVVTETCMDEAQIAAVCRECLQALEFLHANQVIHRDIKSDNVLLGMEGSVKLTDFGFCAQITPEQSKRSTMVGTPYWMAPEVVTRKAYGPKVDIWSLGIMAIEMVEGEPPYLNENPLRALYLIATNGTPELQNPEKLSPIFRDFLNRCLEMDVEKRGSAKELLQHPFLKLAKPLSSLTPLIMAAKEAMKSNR
# Serine/threonine-protein kinase PAK 6 (Homo sapiens), sequence (Q9NQU5 whole entry, looked up): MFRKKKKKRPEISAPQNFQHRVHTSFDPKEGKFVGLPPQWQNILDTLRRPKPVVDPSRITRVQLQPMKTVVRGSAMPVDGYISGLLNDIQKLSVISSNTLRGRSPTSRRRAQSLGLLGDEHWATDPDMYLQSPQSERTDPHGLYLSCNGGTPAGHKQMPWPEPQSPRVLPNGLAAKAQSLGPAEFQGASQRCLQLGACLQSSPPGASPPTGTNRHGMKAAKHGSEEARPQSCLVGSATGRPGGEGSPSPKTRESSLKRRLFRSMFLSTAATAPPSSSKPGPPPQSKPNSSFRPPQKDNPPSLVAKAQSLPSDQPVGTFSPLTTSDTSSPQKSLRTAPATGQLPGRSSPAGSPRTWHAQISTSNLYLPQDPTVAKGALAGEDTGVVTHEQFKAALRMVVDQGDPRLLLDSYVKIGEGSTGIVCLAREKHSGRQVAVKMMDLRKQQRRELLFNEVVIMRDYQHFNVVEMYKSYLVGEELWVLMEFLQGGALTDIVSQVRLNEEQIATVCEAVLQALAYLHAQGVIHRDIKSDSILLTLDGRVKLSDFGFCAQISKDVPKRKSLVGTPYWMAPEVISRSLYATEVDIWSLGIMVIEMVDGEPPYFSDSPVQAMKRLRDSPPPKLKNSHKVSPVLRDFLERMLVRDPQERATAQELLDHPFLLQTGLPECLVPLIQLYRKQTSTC
# Serine/threonine-protein kinase PAK 3 (Homo sapiens), sequence (O75914 whole entry, looked up): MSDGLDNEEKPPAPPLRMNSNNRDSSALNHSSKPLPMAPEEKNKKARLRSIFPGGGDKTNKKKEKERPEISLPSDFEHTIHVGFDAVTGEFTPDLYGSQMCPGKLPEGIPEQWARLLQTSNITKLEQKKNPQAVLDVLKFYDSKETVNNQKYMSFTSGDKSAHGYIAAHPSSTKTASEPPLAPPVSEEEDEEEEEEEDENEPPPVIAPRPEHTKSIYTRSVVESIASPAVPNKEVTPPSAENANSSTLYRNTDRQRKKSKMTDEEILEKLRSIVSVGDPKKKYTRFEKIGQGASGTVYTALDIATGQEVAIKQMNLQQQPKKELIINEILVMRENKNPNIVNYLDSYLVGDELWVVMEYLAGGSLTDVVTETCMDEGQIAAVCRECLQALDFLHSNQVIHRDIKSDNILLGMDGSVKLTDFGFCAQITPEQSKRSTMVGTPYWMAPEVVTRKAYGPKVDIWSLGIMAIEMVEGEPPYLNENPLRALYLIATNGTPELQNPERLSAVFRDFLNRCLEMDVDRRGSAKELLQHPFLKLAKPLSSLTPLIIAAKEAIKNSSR
# Serine/threonine-protein kinase PAK 1 (Homo sapiens), sequence (Q13153 whole entry): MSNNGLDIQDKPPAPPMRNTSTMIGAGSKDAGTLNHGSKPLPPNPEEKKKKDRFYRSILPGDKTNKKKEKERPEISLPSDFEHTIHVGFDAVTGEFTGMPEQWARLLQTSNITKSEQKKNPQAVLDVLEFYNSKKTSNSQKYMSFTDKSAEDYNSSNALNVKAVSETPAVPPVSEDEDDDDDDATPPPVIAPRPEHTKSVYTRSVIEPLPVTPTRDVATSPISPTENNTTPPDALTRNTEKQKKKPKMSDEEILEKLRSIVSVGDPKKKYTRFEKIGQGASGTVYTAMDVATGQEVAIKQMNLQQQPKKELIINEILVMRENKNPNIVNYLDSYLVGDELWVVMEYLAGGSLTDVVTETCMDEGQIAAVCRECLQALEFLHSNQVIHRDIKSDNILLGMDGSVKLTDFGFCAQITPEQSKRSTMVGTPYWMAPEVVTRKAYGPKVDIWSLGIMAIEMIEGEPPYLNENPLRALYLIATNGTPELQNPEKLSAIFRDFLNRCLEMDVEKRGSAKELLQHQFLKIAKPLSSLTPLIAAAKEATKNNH
Compound,inhibition [1],inhibition [2],inhibition [3],inhibition [4],inhibition [5],inhibition [6],inhibition [7],inhibition [8],inhibition [9],inhibition [10],inhibition [11],inhibition [12],inhibition [13],inhibition [14],inhibition [15],inhibition [16],inhibition [17],inhibition [18],inhibition [19],inhibition [20]
O=C(O[C@H]1CN[C@H](C#Cc2cc3ncnc(Nc4ccc5c(ccn5Cc5cc(F)ccc5F)c4)c3s2)C1)N1CCOCC1,0.81%,9.36%,8.97%,2.13%,2.48%,5.02%,5.53%,-0.09%,-5.06%,-1.93%,-0.57%,1.52%,3.53%,4.04%,8.92%,1.92%,3.98%,3.74%,3.88%,3.97%
NS(=O)(=O)c1cccc(N/C=C2\C(=O)Nc3ccccc32)c1,-1.86%,5.24%,8.78%,1.76%,2.04%,4.81%,4.94%,-8.13%,-8.7%,3.85%,1.64%,5.29%,7.64%,6.01%,8.67%,3.89%,8.75%,5.8%,8.71%,3.14%
O=C1Nc2ccccc2/C1=C1\CCc2cc(O)ccc21,-7.51%,7.55%,7.72%,2.86%,3.05%,5.7%,6.44%,0.23%,1.47%,-1.41%,-3.1%,1.09%,9.2%,5.59%,15%,4.89%,15.4%,5.53%,12.8%,4.27%
CC(C)c1ccc(-c2cc(-c3c[nH]nc3-c3ccccn3)ccn2)cc1,3.31%,1.09%,-1.39%,0.93%,-0.21%,-0.3%,0.21%,-1.29%,-0.36%,2.8%,-0.86%,2.44%,17.2%,7.55%,40.1%,5.28%,38.5%,3.86%,21.4%,1.9%
COc1ccc(-c2nn3ncccc3c2-c2ccnc(Nc3ccc(F)c(F)c3)n2)cc1,0.76%,3.1%,5.49%,1.93%,0.93%,2.36%,5.12%,3.31%,0.77%,5.78%,-1.89%,3.61%,10.3%,4.57%,22.8%,17%,58.1%,12.2%,47.4%,5.18%
CS(=O)(=O)CCNCc1ccc(-c2ccc3ncnc(Nc4ccc(OCc5ccccc5)cc4)c3c2)o1,1.34%,6.85%,5.65%,0.34%,-0.94%,3.86%,3.33%,3.91%,2.57%,-3.53%,-0.08%,2.13%,3.38%,4.24%,5.36%,2.42%,4.54%,3.95%,5.12%,1.78%
CN1CCC(n2cnc(-c3ccc(F)cc3)c2-c2ccnc(NCCO)n2)CC1,1.34%,5.86%,7.1%,2.03%,2.52%,3.99%,3.76%,0.7%,1.35%,3.38%,-2.04%,2.22%,5.59%,3.64%,6.05%,0.67%,7.5%,5.69%,4.05%,3.06%
OCCCNc1nccc(-c2c(-c3ccc(F)cc3)nn3cc(C(F)(F)F)ccc23)n1,-0.53%,6.37%,5.57%,2.56%,2.03%,2.17%,3.68%,-4.85%,-5.58%,8.72%,-2.02%,3.05%,3.11%,3.42%,3.33%,2.71%,3%,4.61%,3.52%,1.5%
Cc1nnc(-c2cccc(-c3ccc(C(=O)NCC4CC4)cc3)c2)o1,0.39%,9.41%,10.5%,2.54%,3.86%,7.07%,5.35%,4.12%,2.3%,4.58%,-1.37%,4.38%,4.87%,4.09%,6.67%,2.13%,5.6%,4.31%,5.92%,4.43%
COc1cc(Nc2ncc(-c3ccccc3)o2)cc(OC)c1,-4.28%,6.86%,6.69%,1.76%,1.6%,4.74%,3.26%,2.83%,4.51%,0.07%,-4.99%,5.8%,23.1%,9.34%,39.7%,8.13%,41.1%,9.25%,33.6%,4.18%
Cc1ccc(-c2cc3c(NC(=O)C4CC4)ncnc3o2)cc1,-2.53%,3.85%,5.51%,1.95%,1.97%,3.79%,4.95%,4.59%,-3.05%,4.74%,1.82%,5.52%,18.3%,5.91%,24.2%,3.97%,22.8%,6.11%,23.7%,4.71%
CS(=O)(=O)Nc1ccc(-c2ccc3c(NC(=O)C4CC4)n[nH]c3c2)cc1,-2.98%,3.5%,5.34%,1.62%,1.36%,3.41%,4.16%,-0.3%,0.91%,0.76%,5.45%,2.53%,5.92%,4.24%,17.5%,4.89%,20.3%,4.73%,9.35%,4.61%
Nc1ncnc2occ(-c3ccc(NC(=O)Nc4cc(C(F)(F)F)ccc4F)cc3)c12,1.08% and -2.02%,3.44% and -1.9%,4.36% and -1.17%,0.88% and -1%,1.23% and -1.68%,2.44% and -2.03%,1.87% and -1.59%,-0.44% and -3.26%,-2.53% and -0.87%,1.24%,0.09% and -8.17%,5.05% and 2.1%,33.4% and 18.4%,24.2% and 11.5%,73.1% and 58.4%,56.4% and 49.1%,84.6% and 76.3%,55.7% and 45.2%,79.1% and 74%,53.6% and 39.2%
Nc1nccc(-c2c(-c3ccc(F)cc3)ncn2C2CCNCC2)n1,5.19% and 1.66%,-3.53% and -3.93%,-2.75% and -0.14%,-3.09% and 0.25%,-2.02% and 1.56%,-4.58% and -1.23%,-3.86% and -0.28%,-9.21% and 0.56%,-3.77% and 2.85%,-8.03% and 2.08%,-8.13% and -0.6%,-2.24% and 1.83%,-1.66% and 0.75%,-1.77% and 0.86%,3.78% and 0.72%,-2.76% and 1.38%,4.44% and 1.12%,-0.74% and -0.69%,4.57% and 2.57%,-3.43% and 2.15%
